What is called AC50 is the concentration at which the activity in the assay is half-maximal.

The results in this text go back to PubChem BioAssay (EPA / NIEHS).

The nature of experiment [1]: CCTE_Shafer_MEA_dev_spike_duration_mean: CCTE's Neural Network Formation Assay for Mean Spike Duration, Shafer Lab (AID 2284051).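 Also: mean network spike duration pooled as area under curve over DIV 5 to 12 recordings.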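 As to AC50: potency for a decrease in mean network spike duration versus DMSO.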 The essentials:
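Spontaneous activity was recorded on days 5, 7, 9 and 12 from rat cortical cultures grown on microelectrode arrays and dosed continuously from day 0, with media and compound renewed after the DIV 5 and 9 recordings. Network-spike duration was collapsed by area under the curve.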

Experiment [2] in a line: CCTE_Shafer_MEA_dev_network_spike_duration_std: CCTE's Neural Network Formation Assay for Standard Deviation of Network Spike Duration, Shafer Lab (AID 2284052).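 Also: hits are decreases in network spike duration SD versus DMSO vehicle.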 The essentials:
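Network spike duration variability was collapsed across recordings on days 5, 7, 9 and 12 by trapezoidal area-under-curve and fitted downward against DMSO. Cultures were rat cortical neurons on PEI-coated MEA plates, dosed continuously from plating, refed with compound DIV 5/9.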

Experiment [3] can be described thus: CCTE_Shafer_MEA_dev_per_network_spike_spike_number_mean: CCTE's Neural Network Formation Assay for Mean Number of Spikes in a Network Spike, Shafer Lab (AID 2284053).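 As to AC50: fitted as decrease in spikes per network spike relative to DMSO.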 Put shortly:
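Mean spike count within each network spike, taken in a 0.05 s window at its peak, was recorded on days 5, 7, 9 and 12 and integrated as trapezoidal area under the curve. Rat cortical cultures on MEA plates received continuous compound from day 0, refreshed at medium changes on DIV 5 and 9.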

The nature of experiment [4]: CCTE_Shafer_MEA_dev_per_network_spike_spike_percent: CCTE's Neural Network Formation Assay for Percent of Spikes in a Network Spike, Shafer Lab (AID 2284054). The essentials: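 Primary rat cortical neurons on 16-electrode MEA wells (PEI-coated, laminin at plating), exposed from day 0 with renewal at DIV 5 and 9; spikes within 0.05 s of network-spike peaks over total spikes, AUC across days 5, 7, 9, 12.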

A short description of experiment [5]: CCTE_Shafer_MEA_dev_AB: CCTE's Alamar Blue Assay for Cytotoxicity in the Neural Network Formation Assay, Shafer Lab (AID 2284083; active = hit-call score of the fitted dose curve at least 0.9, where 1 is the maximum;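 also: resazurin reduction fluorescence as viability of cultured neurons; twelve days of exposure from plating with re-dosing on DIV 5 and 9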). The essentials:
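Resazurin fluorescence, relative to DMSO, gauges viability after twelve days of exposure that began at plating of rat cortical neurons (1.5 x 10^5 cells/well, 48-well MEA); treatment renewed with full medium exchange on DIV 5 and 9.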

Experiment [6] can be described thus: CCTE_Shafer_MEA_dev_mutual_information_norm: CCTE's Neural Network Formation Assay for Mutual Information Normalization, Shafer Lab (AID 2284091).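 As to AC50: mutual information between electrodes summarised as area under curve across four recording days; potency is for a decrease in mutual information relative to DMSO.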 The essentials: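 Rat cortical cultures, 48-well MEA, continuous exposure DIV 0–12 with full media/compound change DIV 5 and 9. Readout: inter-electrode mutual information, AxIS adaptive spike detection; AUC across DIV 5/7/9/12 recordings; DMSO baseline, negative fitting direction.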

Experiment [7] can be described thus: CCTE_Shafer_MEA_dev_correlation_coefficient_mean: CCTE's Neural Network Formation Assay for Mean Correlation Coefficient, Shafer Lab (AID 2284093).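 As to AC50: well mean pairwise spike train correlation integrated as AUC over recording days 5 to 12; potency fitted for loss of correlation relative to DMSO vehicle wells.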 The essentials: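 Primary rat cortical neurons on PEI-coated 48-well MEA plates (16 electrodes/well) were exposed from plating day 0 through DIV12, with compound renewed at DIV5 and 9. Pairwise spike correlations were averaged per well; trapezoidal AUC across DIV5, 7, 9, 12.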

The nature of experiment [8]: UKN2_HCS_IMR90_neural_migration: University of Konstanz (UKN) Leist Lab Neural Crest Cell Migration Assay in human induced IMR90 Pluripotent Stem Cells (UKN2) (AID 2284204). Particulars: actives raise or lower the signal. The essentials: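 iPSC-derived IMR90 neural crest cells on PLO/laminin/fibronectin were seeded around silicone stoppers; after stopper removal, migration in N2-S medium with EGF and FGF ran 24 h before 24 h chemical exposure. Calcein-AM/Hoechst high-content imaging; bidirectional fit versus DMSO.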

Experiment [9] can be described thus: IUF_NPC1b_proliferation_BrdU_72hr: Leibniz Research Institute for Environmental Medicine (IUF) 72-hour Neural Progenitor Cell Bromodeoxyuridine (BrdU) Proliferation Assay (NPC1b) (AID 2284207). The essentials: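 hNPC spheres (primary, GW 16-19 fetal cortex), single sphere/well, EGF+FGF medium; 72 h compound, no renewal; BrdU pulse last 16 h; luminescent ELISA; activity vs DMSO baseline; growth-factor withdrawal as positive control.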

Experiment [10] can be described thus: IUF_NPC1a_proliferation_area_72hr: Leibniz Research Institute for Environmental Medicine (IUF) 72-hour Neural Progenitor Cell Proliferation Area Assay (NPC1a) (AID 2284208). The essentials: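 Single 0.25–0.35 mm human fetal neural progenitor spheres in proliferation medium with EGF and FGF, exposed 72 h from plating without renewal at 37C, pH 7.2-7.6. Sphere area growth measured by automated phase-contrast imaging, relative to DMSO.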

Experiment [11] can be described thus: IUF_NPC1_viability_72hr: Viability Assessment at 72 hours in the Leibniz Research Institute for Environmental Medicine (IUF) Neural Progenitor Cell Proliferation Assay (NPC1) (AID 2284209). Put shortly:
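Each well receives one 0.3 mm progenitor sphere from fetal brain cortex; test chemical is added at plating and left three days. Viability comes from alamar blue fluorescence, multiplexed with LDH and BrdU readouts in the same well.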

Experiment [12] can be described thus: CCTE_Mundy_HCI_Cortical_Synap_Neur_Matur_NeuriteSpotCountPerNeuriteLength: CCTE's Synaptogenesis and Neurite Maturation Assay in rat cortical cells for Neurite Spot Count per Neurite Length, Mundy Lab (AID 2284210). Put shortly: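 Rat primary cortical cultures, glia arrested with AraC at DIV 5, were dosed with media change at DIV 7 and fixed at DIV 12. Synaptophysin puncta per MAP2-labelled neurite length were quantified by high-content imaging versus DMSO.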

Experiment [13] is described as follows: CCTE_Mundy_HCI_Cortical_NOG_NeuriteCount: CCTE's Neurite Outgrowth Assay in rat cortical cells for Neurite Count, Mundy Lab (AID 2284212).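 Also: cells fixed about two days after chemical exposure began.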 The essentials:
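Neurite number per cell from high-content imaging of betaIII-tubulin immunostaining, with Hoechst nuclear counterstain.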

The nature of experiment [14]: CCTE_Shafer_MEA_acute_AB: CCTE's Alamar Blue Assay for Cytotoxicity in the Neural Acute Assay, Shafer Lab (AID 2284069; active = hit-call score of the fitted dose curve at least 0.9, where 1 is the maximum;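 also: active compounds lower the viability signal compared with DMSO wells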). Put shortly: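 Resazurin reduction (CellTiter Blue, 1:6 in fresh medium) read at ex 544/em 590 nm marks viability loss relative to DMSO. Cells: primary rat cortical neuron networks on microelectrode arrays, treated after baseline recording at 13 or 15 days in vitro.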

Experiment [15] in a line: CCTE_Shafer_MEA_acute_LDH: CCTE's Lactate Dehydrogenase Assay for Cytotoxicity in the Neural Acute Assay, Shafer Lab (AID 2284086; active = hit-call score of the fitted dose curve at least 0.9, where 1 is the maximum;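 also: active means LDH release rises above DMSO vehicle level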). Put shortly: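 Released lactate dehydrogenase, read at 490 nm, indicated cytotoxicity after acute 40-min compound treatment of rat cortical neuron networks grown on 48-well MEA plates.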
Experiment [16] deals with DIO2 (gene 1734). Nature of the experiment: CCTE_GLTED_hDIO2: CCTE's human Deiodinase 2 (DIO2) Inhibition Assay, Great Lakes Toxicology and Ecology Division (GLTED) Lab (AID 2284050; active = hit-call score of the fitted dose curve at least 0.9, where 1 is the maximum). Put shortly: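 In this cell-free test, chemicals are exposed to human deiodinase type 2 for 3 hours. Released iodide is determined spectrophotometrically via the Sandell-Kolthoff method, and signal loss relative to DMSO is fitted.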

For experiment [17], the system named is DIO3 (gene 1735). The experiment in a line: CCTE_GLTED_hDIO3: CCTE's human Deiodinase 3 (DIO3) Inhibition Assay, Great Lakes Toxicology and Ecology Division (GLTED) Lab (AID 2284055; active = hit-call score of the fitted dose curve at least 0.9, where 1 is the maximum;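 also: potency is for inhibition seen as loss of released iodide signal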). The essentials:
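Enzyme activity is tracked as iodide release from substrate by recombinant human DIO3 over 3 h with chemical present. A second Sandell-Kolthoff step converts iodide to an absorbance signal, fitted relative to DMSO.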

Experiment [18] is described as follows: UKN5_HCS_SBAD2_cell_viability: Viability Assessment in the University of Konstanz (UKN) Leist Lab Neurite Outgrowth Assay in human iPSC-derived immature Dorsal Root Ganglia Neurons (UKN5) (AID 2284056). The essentials: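 iPSC-derived immature peripheral neurons (SBAD2) seeded on Matrigel with CHIR99021, SU5402 and DAPT, dosed 1 h later for 24 h. Viability from Hoechst H-33342 and calcein-AM live staining, high-content imaging; bidirectional fit versus DMSO.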

The nature of experiment [19]: UKN5_HCS_SBAD2_neurite_outgrowth: University of Konstanz (UKN) Leist Lab Neurite Outgrowth Assay in human iPSC-derived immature Dorsal Root Ganglia Neurons (UKN5) (AID 2284070). As to conditions: actives raise or lower the signal. The essentials: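 SBAD2 neurons, 24 h compound treatment, calcein-AM neurite area via HCS imaging; DMSO baseline, gain or loss of signal.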

The nature of experiment [20]: UKN4_HCS_LUHMES_neurite_outgrowth: University of Konstanz (UKN) Leist Lab Neurite Outgrowth Assay in human LUHMES cells (UKN4) (AID 2284206). Particulars: actives raise or lower the signal. The essentials:
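2-day-differentiated LUHMES, 24 h cpd exposure, live calcein-AM + H-33342 stain, HCS fluorescence imaging of neurite area; DMSO = baseline, bidirectional fit.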

Records with an inconclusive call do not appear. A structure can be active in one record and inactive in another. The source made the active and inactive calls. The calls were made as follows, unless noted: active = hit-call score of the fitted dose curve at least 0.9, where 1 is the maximum; inactive = score below 0.9.

`COP(=O)(OC)OC=C(Cl)Cl`: the AC50 was 1.45 µM (active) in experiment [1]; 0.852 µM (active) in experiment [2]; 1.94 µM (active) in [3]; 1.99 µM (active) in experiment [4]; 30.4 µM (active) in [5]; 0.378 µM (active) in [6]. Moreover, the concentration at half-maximal activity (AC50) in [7] was 0.656 µM (active); in experiment [10] it was 14.2 µM (active); in [11] it was 91.4 µM (active); in experiment [13], 77.3 µM (active). The compound was classed as inactive in experiment [1], in experiment [2], in experiment [3], in experiment [6], in [7] and in [8]. Also, the result in experiment [9], in experiment [12] and in experiment [13] was inactive.
Regarding `CNC(=O)/C=C(\C)OP(=O)(OC)OC`, the result in experiment [14] and in experiment [15] was inactive.
Regarding `CCC(C)Nc1c([N+](=O)[O-])cc(C(C)(C)C)cc1[N+](=O)[O-]` (configuration not stated), the result in experiment [14] was inactive.
`COP(=S)(OC)Oc1ccc(SC)c(C)c1`: the result in experiment [14] was inactive.
Consider `Oc1cc(Cl)ccc1Oc1ccc(Cl)cc1Cl`, for which the AC50 in experiment [16] was 84 µM (active); in [1], 10 µM (active); in experiment [2] it was 7.04 µM (active); in [3], 9.32 µM (active); in experiment [4], 9.46 µM (active); in [17], 85.5 µM (active). Besides, the figures for the concentration at half-maximal activity (AC50) in experiment [5], in [6] and in experiment [7] were 14.2 µM (active), 8.5 µM (active) and 9.23 µM (active), respectively. Further, the compound was called inactive in experiment [14] and in experiment [15].
Turning to `N#Cc1c(Cl)c(Cl)c(Cl)c(C#N)c1Cl`, the AC50 in experiment [16] is 5.63 µM (active); in experiment [17] it was 0.404 µM (active). The compound was called inactive in [14].
As for `CC(C)N(C(=O)COc1nnc(C(F)(F)F)s1)c1ccc(F)cc1`, the AC50 was 24.5 µM (active) in [1]; 15 µM (active) in experiment [3]; 15 µM (active) in experiment [4]; 7.79 µM (active) in [5]; 15 µM (active) in experiment [7]. Besides, the compound was called inactive in experiment [1], in experiment [2], in [3], in [4], in experiment [18] and in [19]. Further, the compound was classed as inactive in experiment [5], in experiment [15], in [6], in [7], in [8] and in experiment [20]. Moreover, the outcome in experiment [9], in experiment [10], in [11], in experiment [12] and in experiment [13] was inactive.
Turning to `COP(=S)(OC)Oc1ccc([N+](=O)[O-])cc1`, the compound was called inactive in [1], in experiment [2], in [4], in experiment [6], in experiment [20] and in experiment [9]. The result in experiment [10], in experiment [11] and in experiment [12] was inactive. The AC50 in [3] is 24.6 µM (active); in experiment [5], 24.3 µM (active); in experiment [7], 23 µM (active); in [13], 23.4 µM (active).
